NPC1 promoter act: activates the NPC1 promoter | Huh7 NPC1 promoter luciferase reporter, 24 h | Potency, µM (titrated, usually from 9.22 µM), for the others: at the highest dose activation, actives largely listed as activators | 320,000 compounds, 2.4% hits; further: % of control where 0% means no effect; nearly all actives have a fitted effect of over 60% in size
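Stable NPC1-promoter luciferase Huh7 line; cpd (DMSO) 24 h, 37 °C, 5% CO2; Amplite luciferase reagent 10 min RT; luminescence readout. qHTS format.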
uPA generation: blocks generation of uPA at the cell surface; cell surface uPA generation assay, qHTS; Potency, µM (top dose mostly 38.3 µM), without a hit: top-dose activity change, negative = inhibition, actives largely listed as inhibitors; 330,000 compounds, 0.31% hits; active means well fitted inhibition curve with a large enough effect; inconclusive means small, poorly fitted or top-dose-only effect; inactive means no such curve, though single readings can be large or run the other way; tested in mouse RAW 264.7 cells; further: on the % scale 0 is the no-effect control and ±100 the full control effect; nearly all actives have a fitted effect of over 55% in size
FLuc modulator: firefly luciferase modulation, counter-screen for miR-21 project | P08659 | Potency, µM (series often up to 57.5 µM), for the others: at the top dose activity change, negative = inhibition, most hits filed as inhibitors | purified FLuc, Km substrates, luminescence inhibition | 360,000 compounds, 6.9% hits;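 further: plate controls were vehicle for no effect and reference inhibitor for full effect; nearly all actives have a fitted effect of over 55% in size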
Target sequence (P08659 whole entry, looked up): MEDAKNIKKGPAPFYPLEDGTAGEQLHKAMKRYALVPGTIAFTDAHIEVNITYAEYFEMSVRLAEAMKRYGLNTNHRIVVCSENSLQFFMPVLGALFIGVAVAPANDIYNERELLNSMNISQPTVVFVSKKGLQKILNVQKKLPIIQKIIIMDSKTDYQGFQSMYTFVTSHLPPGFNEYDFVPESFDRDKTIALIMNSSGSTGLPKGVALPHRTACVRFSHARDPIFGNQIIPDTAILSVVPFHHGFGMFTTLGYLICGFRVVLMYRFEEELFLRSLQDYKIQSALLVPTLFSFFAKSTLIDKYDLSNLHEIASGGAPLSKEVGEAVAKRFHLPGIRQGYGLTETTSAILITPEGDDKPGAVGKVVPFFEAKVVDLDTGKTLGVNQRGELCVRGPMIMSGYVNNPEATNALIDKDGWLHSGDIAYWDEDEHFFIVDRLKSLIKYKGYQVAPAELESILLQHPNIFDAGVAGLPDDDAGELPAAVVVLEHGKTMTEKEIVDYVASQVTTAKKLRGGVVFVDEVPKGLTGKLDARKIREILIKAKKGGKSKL
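Purified P. pyralis luciferase, 10 nM final, with Km-level 10 uM D-luciferin and 10 uM ATP in 50 mM Tris acetate pH 7.5, 10 mM Mg acetate, 0.01% Tween-20, 0.05% BSA; 6-point qHTS titration about 60 µM downward; luminescence read.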
Rab9 promoter act: activators of Rab9 promoter | Huh7 Rab9 promoter-luciferase reporter, luminescence, 24 h | Potency, µM (doses to about 9.22 µM), without a hit: at the top dose activation, negative = inhibition, actives largely listed as activators | 320,000 compounds, 2.8% hits | AID 485297; further: % of control where 0% means no effect; nearly all actives have a fitted effect of over 60% in size
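Luminescence from Amplite-detected luciferase (10 minutes, ambient) reports Rab9 promoter activation. Before that, stable Rab9-luciferase Huh7 cells (1500/well, reduced-serum OP-MEM I plus 10% FBS) were exposed to compound for 24 hours at 37C.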
SMN2 splice up: SMN2 splice variant enhancement; HEK293 SMN2-luciferase splicing reporter, luminescence, 30-36 h; Potency, µM (series often up to 46.1 µM), for the others: at the highest dose activity change, positive = activation, hits mostly activators; 210,000 compounds, 2.8% hits; further: % of control where 0% means no effect; nearly all actives have a fitted effect of over 55% in size
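qHTS luciferase splicing reporter: luminescence rises when SMN2 exon 7 is included in transfected HEK293 cells. Compound exposure lasted 30-36 h at 37C, with 4.5 mM final sodium butyrate as control, followed by a ONE-Glo read.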
ELG1 genotoxic: induces genotoxicity in HEK293T cells with luciferase-tagged ELG1 | Potency, µM (doses to about 46 µM), for the others: top-dose activity change, positive = activation, hits mostly activators | HEK293T ELG1-luciferase reporter, luminescence, 16 h | 330,000 compounds, 1.3% hits; further: % of control where 0% means no effect; nearly all actives have a fitted effect of over 60% in size
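Genotoxic stress is detected as increased luminescence from luciferase-tagged ELG1 in HEK293T cells, measured with ONE-Glo after a 16 hr treatment at 37 °C.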
An asterisk follows results filed as active; ? = inconclusive; nt = not tested or not shown. Shown are actives, neighbours in structure and some others; about 7.3% of the full set was active somewhere. Unless noted, the call rests on the fitted dose curve; in most records, active means well fitted curve in the direction sought with a large enough effect; inconclusive means small, poorly fitted or top-dose-only effect, or another doubt; inactive means no such curve, though single readings can be large; an effect the other way counts as inactive or inconclusive. Potency means the concentration at half of the fitted maximal effect.

SMILES	NPC1 promoter act	uPA generation	FLuc modulator	Rab9 promoter act	SMN2 splice up	ELG1 genotoxic
Cc1ccc(Nc2nc(N)nc(CCl)n2)cc1	-49%	-16%	1.9µM*	-49%	nt	17%
CCOC(=O)c1c(NC(=O)c2cc3ccccc3c(=O)o2)sc2c1CCC(C(C)(C)C)C2 (centres undefined)	nt	nt	17µM*	nt	-4%	nt
Cc1ccc2nc(N/N=C/c3ccccc3F)nc(-c3ccccc3)c2c1	0%	2%	?	-2%	0%	-8%
Cc1ccc2nc(-c3ccc(NC(=O)COC(=O)c4ccc([N+](=O)[O-])o4)cc3)sc2c1	0.4µM*	-4%	1.3µM*	0.45µM*	0.71µM*	1.3µM*
Cc1ccc(-n2c(C)cc(C(=O)COC(=O)c3c(C)noc3C)c2C)cc1	?	-9%	3.4µM*	?	-5%	13%
C[C@H](CO)N1C[C@H](C)[C@@H](CN(C)Cc2ccc(-c3ccccc3)cc2)Oc2c(NC(=O)Nc3ccc(C(F)(F)F)cc3)cccc2C1=O	nt	11%	nt	nt	nt	-1%
NC(=O)C1(N2CCCCC2)CCN(c2nc(-c3ccc(Br)cc3)cs2)CC1	0%	nt	0%	-2%	-42%	-2%
CCCCN=C1NN=C(c2cccc([N+](=O)[O-])c2)CS1	18%	-1%	?	11%	30%	?
COc1ccc(N(C)C(=O)NCc2noc3ccc(C)cc23)c(OC)c1	nt	nt	1%	nt	nt	nt
O=C1c2ccccc2S(=O)(=O)N1CC1CC(c2ccc(Cl)cc2)=NO1 (centres undefined)	3.5µM*	-2%	2.4µM*	2.2µM*	16µM*	16µM*
Cc1cc(NC(=O)c2ccc(NC(=O)C(C)C)cc2)no1	14%	-6%	?	?	6%	?
c1ccc(COc2ccc(-c3csnn3)cc2)cc1	1.8µM*	-8%	2.4µM*	2.8µM*	?	26%
Cc1ccc2nc(-c3ccc(NC(=O)COC(=O)c4cncc(Br)c4)cc3)sc2c1	?	-6%	1.7µM*	0.32µM*	0.56µM*	1.3µM*
O=C(Nc1ccc(N2CCOCC2)cc1)c1cn2ccccc2n1	?	-12%	1.7µM*	?	?	3%
Cc1cccc(N(CC(=O)NC(C)c2ccccc2)S(=O)(=O)c2ccccc2)c1C (centres undefined)	nt	nt	-11%	nt	-14%	nt
Cc1ccccc1NC(=O)Nc1ccccc1C(N)=O	-1%	?	-12%	-2%	nt	7%
N#Cc1ccsc1NC(=O)COC(=O)c1cc(Br)ccc1O	16%	-3%	9.5µM*	?	nt	15%
Cc1ccc(/C=C2/SC(=S)N(CCC(=O)N3CCN(C)CC3)C2=O)cc1	-1%	-12%	?	-8%	nt	-2%
CCNC(=S)N/N=C/c1ccc(C(=O)O)cc1	1%	4%	1%	-1%	-17%	-10%
Cc1nc2oc3ccc(F)cc3c(=O)c2cc1C(=O)NC(C)(C)C	1%	-6%	?	15%	?	?
O=C(/C=C/Nc1ccccc1Br)c1ccccn1	nt	-15%	0.076µM*	nt	?	nt
Cc1nn(C)c2c1c(-c1ccccc1)cc(=O)n2Cc1ccccc1C#N	nt	nt	-20%	nt	nt	nt
CCC1CCc2sc(C(=O)NCc3ccccn3)cc2C1 (centres undefined)	?	1%	15µM*	28%	nt	?
Nc1ccc(Cc2ccc(N)c(O)c2)cc1O	0%	-1%	19µM*	?	5%	-13%
CC(C)(C)c1ccc(OCCn2ccccc2=O)cc1	1.4µM*	-3%	5.4µM*	1.1µM*	11µM*	4.6µM*
SMILES	NPC1 promoter act	uPA generation	FLuc modulator	Rab9 promoter act	SMN2 splice up	ELG1 genotoxic
Cc1ccc(SCc2nc3ccccc3[nH]2)cc1	2.2µM*	nt	6µM*	?	?	12%
O=C(Nc1cccc(C(=O)NC2CCCC2)c1)c1ccccc1	-5%	-1%	-4%	4%	nt	-3%
COc1ccc(CNC(=O)CCCCCNC(=O)N2CCn3c2nc2ccccc23)cc1	-14%	-2%	17µM*	-2%	nt	0%
O=C(COC(=O)c1cc2ccccc2oc1=O)Nc1ccc(F)cc1F	2.2µM*	0%	7.6µM*	2.5µM*	nt	?
O=C(/C=C/c1ccco1)Nc1ccccc1N1CCCC1	11%	-11%	-9%	14%	15%	-1%
CCOC(=O)C1(Cc2ccccc2Cl)CCN(C(=O)c2cnccn2)CC1	?	2%	15µM*	2.8µM*	nt	?
FC(F)C(F)(F)C1=CC(c2cccs2)=NCCN1	-2%	1%	7%	0%	0.71µM*	-2%
Cc1cccc(C)c1OCC(=O)Nc1cccc(C(=O)O)c1	1.4µM*	13%	2.1µM*	2.5µM*	6.3µM*	?
COc1cc(SC)ccc1C(=O)Nc1ccncc1	0%	-15%	?	-21%	-50%	12%
CCCCNC(=S)N/N=C/c1cccc(OCC)c1O	-1%	-2%	1%	-1%	nt	-1%
COc1ccccc1NC(=O)c1cc2ccc3cccnc3c2[nH]1	nt	nt	2.7µM*	nt	nt	nt
COc1ccc(CCNC(=O)Cn2c(=O)n(-c3ccc(OC)c(OC)c3)c(=O)c3ccccc32)cc1OC	nt	nt	-4%	nt	-11%	nt
O=S(=O)(Nc1cccc(-c2ccc(N3CCCC3)nn2)c1)c1ccc(F)c(C(F)(F)F)c1	nt	nt	19µM*	nt	nt	nt
CC(C)CC(=O)Nc1cccc(C(=O)Nc2ccccc2C(=O)O)c1	-2%	nt	15µM*	-3%	14%	-1%
CCN(CC)c1ccc(C=C2C(=O)OC3(CCCCC3)OC2=O)cc1	-5%	-3%	?	10%	-6%	0%
Nc1cccc(-c2nc3cc(S(=O)(=O)c4ccc5oc(-c6cccc(N)c6)nc5c4)ccc3o2)c1	-18%	3%	0%	-7%	-41%	5%
Cc1nc(Nc2ccccc2)sc1C(=O)c1ccccc1	?	-1%	21µM*	3.5µM*	nt	13%
C/C(=N\NC(=O)c1ccc(CSc2nncn2C)cc1)c1ccc(Cl)cc1	0%	-6%	-12%	-4%	10%	6%
COC(=O)c1cc2sccc2n1CC(=O)Nc1cc(Cl)ccc1OC	nt	nt	-10%	nt	-7%	nt
C/C(=N\Nc1nc2ccccc2[nH]1)c1ccc(C)o1	22%	-21%	11µM*	?	18µM*	?
COc1ccc2cc3cc(C(=O)NCCc4ccccc4)sc3nc2c1Cl	nt	nt	-1%	nt	nt	nt
COc1cc(/C=N/OCC(=O)NC2CCCCC2)ccc1OCc1ccccc1	?	3%	?	28%	30%	10%
O=C(OCC(=O)C12CC3CC(CC(C3)C1)C2)c1cccnc1Cl	-5%	-1%	17µM*	-1%	-4%	0%
Cc1cc(N2CCN(c3ccc(F)cc3)CC2)n2cnnc2n1	nt	nt	-5%	nt	-8%	nt

Source: PubChem
